Results filed as inconclusive are left out. Unmarked numbers belong to inactive results. The source made the active and inactive calls. Calls follow the shape of the dose curve; as a rule, active = well fitted curve in the direction sought with a large enough effect; inconclusive = small, poorly fitted or top-dose-only effect, or another doubt; inactive = no such curve, though single readings can be large; an effect the other way counts as inactive or inconclusive.

Test [1] is described as follows: ZIKV-mCherry secondary qHTS for Zika virus inhibitors (AID 1347158). Also: top concentration of the series differs between compounds. A digest of the protocol:
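Vero cells, 5,000/well, plated overnight at 37 °C, then compound added and infected with recombinant ZIKV-mCherry at MOI 1 for 48-72 h. PFA-fixed, Hoechst nuclear stain, high-content imaging; cells with mCherry intensity above 450 RFU scored infected, reported as percent infection.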
(In qHTS, concentration-response curves come from the screen itself.)

A short description of test [2]: Confirmatory screen NINDS Rhodamine qHTS for Zika virus inhibitors (AID 1347161). Also: potency is read from the fitted curve at half-maximal effect; nearly all actives have a fitted effect of over 60% in size. A digest of the protocol:
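Aprotinin served as in-plate control. Conditions: 25 nM linked NS2B-NS3, pH 8.0 Tris buffer, titrated compounds, 15 min preincubation and 15 min reaction with 1.5 microM Rhod110 substrate at room temperature.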

Test [3] deals with Zika virus NS2B-NS3 protease (linked). The test can be described thus: 384 well plate NINDS AMC confirmatory qHTS for Zika virus inhibitors (AID 1347163). Also: potency is read from the fitted curve at half-maximal effect; nearly all actives have a fitted effect of over 50% in size. The procedure, abridged: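 Linked protease 5/30/60 nM final; cpds up to 1 mM final, ~15 min preinc. Substrate Ac-VKTGKR-AMC 30 microM final. RT, dark, 25 min; FI ex 355/em 460; normalized to no-enzyme/no-inhibitor ctrls.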
In test [4] the test system is Zika virus NS2B-NS3 protease (unlinked complex). The test can be described thus: Primary screen GU Rhodamine qHTS for Zika virus inhibitors: Unlinked NS2B-NS3 protease assay (AID 1347159). Also: nearly all actives have a fitted effect of over 60% in size. Also: potency is read from the fitted curve at half-maximal effect. The procedure, abridged: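 Noncovalent NS2B hydrophilic domain/NS3 protease complex (25 nM final) in 10 mM Tris-HCl pH 8.0, 0.01% Tween 20, preincubated 15 min with compounds (up to 114 microM), then 1.5 microM Rhodamine110 substrate. Fluorescence change over 15 min fitted to 4-parameter Hill.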

The subject of test [5] is Zika virus NS2B-NS3 protease (linked construct). The test can be described thus: Primary screen NINDS Rhodamine qHTS for Zika virus inhibitors (AID 1347160). Also: nearly all actives have a fitted effect of over 55% in size. Also: potency is read from the fitted curve at half-maximal effect. The procedure, abridged: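 Purified NS2B-NS3 protease with the NS2B hydrophilic domain joined by a flexible linker (25 nM) in 10 mM Tris-HCl pH 8.0, 0.01% Tween 20, preincubated 15 min at RT with compound; Rhodamine110 peptide substrate 1.5 µM; fluorescence change over 15 min; 4-parameter Hill fit.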

Test [6] in a line: Vero cells viability qHTS for Zika virus inhibitors (AID 1347167). The procedure, abridged:
(§1)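 Compounds were tested in concentration series on cells grown in DMEM containing 4% FBS. After 24 to 48 hours, cellular ATP was measured by luminescence with CellTiter Glo.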

A short description of test [7]: HepG2 cells viability qHTS for Zika virus inhibitors (AID 1347168). The procedure, abridged:
as §1

The nature of test [8]: Tertiary RLuc qRT-PCR qHTS assay for Zika virus inhibitors (AID 1347169). Also: potency is read from the fitted curve at half-maximal effect; nearly all actives have a fitted effect of over 55% in size. A digest of the protocol:
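Inhibition of ZIKV-RLuc replication in Vero cells, read as Renilla luminescence 1-1.5 hrs after live-cell substrate addition, following 48-72 hrs infection at MOI 1-2 in presence of compound.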
(In general: In qPCR the cycle at which signal appears reflects the starting amount.)

Regarding `Oc1cccc(-c2c3nc(c(-c4cccc(O)c4)c4ccc([nH]4)c(-c4cccc(O)c4)c4nc(c(-c5cccc(O)c5)c5ccc2[nH]5)CC4)C=C3)c1`, the Potency result in test [1] was “inactive”. Besides, the Potency in test [2] was 20 µM (active); in test [3], 3.16 µM (active).

Consider `COc1ccnc(CS(=O)c2nc3cc(OC(F)F)ccc3[nH]2)c1OC` (stereo not drawn), for which the Potency entry in test [4] is “inactive”. Regarding `C=C1CCC2C(C)(C)CCCC2(C)C1CC/C(C)=C\CO` (stereo not drawn), the Potency in test [4] is 17.8 µM (active). The same measure, in the same setting: the entry for `COc1ccc(S(=O)(=O)Nc2cc(Cl)cc(Cl)c2OC)cc1N1CCNCC1` is “inactive”; for `C[C@@H]1CC[C@@]23CC[C@]4(C)[C@@](C=CC5[C@@]6(C)CC[C@H](O)C(C)(C)C6CC[C@]54C)(OC2=O)C3[C@H]1C` (stereo partly drawn) it is 6.31 µM (active). Regarding `Cc1cc(C)c2c(c1)C(N(Cc1cc(C(F)(F)F)cc(C(F)(F)F)c1)c1nnn(C)n1)CCCN2CC1CCC(C(=O)O)CC1` (stereo not drawn), the Potency result in test [1] is “inactive”. For the same compound, the Potency in test [4] was 3.16 µM (active); in test [5] it was 3.55 µM (active); in test [2], 4.94 µM (active); in test [8] it was 16.5 µM (active). Moreover, the compound was called inactive in test [6] and in test [7]. As for `CC(C)(C)OC(=O)c1ncn2c1C(C)(C)Nc1ccccc1-2`, the Potency entry in test [4] and in test [5] was “inactive” throughout.

For the compound `CC(C)NC(=O)N1CC[C@H](N=C2Nc3cc(F)ccc3N(CC(F)F)c3ccc(Cl)cc32)C1`, the Potency entry in test [4] and in test [5] was “inactive” each time.

Consider `COC1CC(=O)C23C(=O)NC(Cc4c[nH]c5ccccc45)C2C(C)C2(C)OC2C3/C=C/CC(C)CC1O` (stereo not drawn), for which the Potency result in test [4] and in test [5] was “inactive” in each case. Regarding `C=CC(C)(C)c1[nH]c2ccccc2c1C[C@@H]1NC(=O)[C@H](C)NC1=O`, the Potency entry in test [4] was “inactive”. Consider `O=C(NNc1nc2cc(F)ccc2n2cccc12)c1cnccn1`, for which the Potency entry in test [4] and in test [5] was “inactive” each time. For the compound `CC(C)(O)C1Cc2c(ccc(C(=O)CCc3ccccc3)c2O)O1` (stereo not drawn), the Potency result in test [4] and in test [5] was “inactive” in each case.

Turning to `Cc1cn2c(n1)Cc1ccc(Cl)cc1C(c1ccc(N)cc1)=N2`, the Potency entry in test [4] and in test [5] was “inactive” each time. Turning to `CC1CCCC(O)CC(=O)c2c(O)cc(O)cc2CC(=O)O1` (stereo not drawn), the Potency entry in test [4] and in test [5] was “inactive” in each case. Take `C=C1C(=O)O[C@@H]2C3C(=C(C)[C@@H](O)[C@@H](OC(=O)/C(=C/C)COC(C)=O)[C@@H]12)C(=O)[C@H]1O[C@@]31C` (stereo partly drawn): the Potency result in test [4] and in test [5] was “inactive” each time. Consider `O=C(NO)c1cnc(N2CCN(S(=O)(=O)c3ccc4ccccc4c3)CC2)nc1`, for which the Potency entry in test [4] and in test [5] was “inactive” throughout. Regarding `C=C1C(=O)O[C@@H]2C[C@@]3(C)C[C@@H](O)C[C@H](C)C3=C[C@H]12`, the Potency result in test [4] and in test [5] was “inactive” in each case.

Consider `CCc1cccc(CC)c1-n1c(C=C(C)C)c(C(=O)N2CCNCC2)cc(-c2nc(-c3ccc(C(F)(F)F)cc3)cs2)c1=O`, for which the Potency entry in test [4] is “inactive”.

Regarding `COC(=O)CC(O)CC(O)/C=C/c1c(C)ccc2c1C(OC(C)=O)CC(C)C2` (stereo not drawn), the Potency entry in test [4] and in test [5] was “inactive” throughout.

`COc1ccc(-c2cnc3c(-c4cccc5ncccc45)cnn3c2)cc1`: the Potency result in test [4] was “inactive”.

Turning to `CC1CCC(=O)CC(SCC(O)C(=O)O)CCC(=O)O1` (stereo not drawn), the Potency result in test [4] and in test [5] was “inactive” each time. In the case of `CCC/C=C\C=C/CCc1cc(O)c([C@@H]2O[C@H](CO)[C@@H](O)[C@H](O)[C@H]2O)c(O)c1C(=O)OC`, the Potency result in test [4] and in test [5] was “inactive” each time. On to `CC(OC1OCCN(Cc2n[nH]c(=O)[nH]2)C1c1ccc(F)cc1)c1cc(C(F)(F)F)cc(C(F)(F)F)c1` (stereo not drawn), for which the Potency in test [4] was 44.7 µM (active). As to `O=C(N[C@H]1CCC[C@H](CO)C1)C1CCN(c2nc3cc(Cl)c(-c4ccc(Cl)cc4)cc3o2)CC1`, the Potency result in test [4] and in test [5] was “inactive” each time. For the compound `C=C1C(=O)O[C@@H]2/C=C(\C)CC/C=C(\C)CC[C@@H]12`, the Potency entry in test [4] and in test [5] was “inactive” each time.

For the compound `Nc1nc2c(cnn2CCCc2ccc(O)cc2)c2nc(-c3ccco3)nn12`, the Potency result in test [4] and in test [5] was “inactive” each time. As to `C=C(C)C(=O)OC1CC(CO)CCC/C(CO)=C/C2OC(=O)C(=C)C21` (stereo not drawn), the Potency entry in test [4] and in test [5] was “inactive” in each case. Turning to `CN(C)CCOc1cc(NS(=O)(=O)c2c(Cl)cc(C(F)(F)F)cc2Cl)ccc1Cl`, in test [4], the Potency is 5.62 µM (active). Regarding `O=S(=O)(Cc1ccccc1)Nc1ccc(-c2ccc3c(cnn3-c3ccc(F)cc3)c2)c(C(F)(F)F)c1`, the Potency in test [4] is 20 µM (active). As to `CCCCCCCCC(=O)N[C@H](CN1CCCC1)[C@H](O)c1ccc2c(c1)OCCO2`, the Potency entry in test [4] and in test [5] was “inactive” in each case. With `Cc1nc(Nc2cnn(C3CCNCC3)c2)nc2c1N(C)C(=O)c1cc3ccccc3cc1N2C`, the Potency entry in test [4] and in test [5] was “inactive” in each case.

For the origin of these results see PubChem BioAssay (NCATS).
